NLRP3 yeast inh: NALP3 inflammasome inhibitors in reconstituted yeast, primary screen, luminescence, uHTS | Yeast reconstituted NLRP3/ASC/caspase-1, beta-gal luminescence, 24 h | inhibition, % at 10 µM | actives 0.39% (n = 330,000) | AID 2825, 2010;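 active = inhibition of 50% or more; inactive = inhibition below 50%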;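 also: plate controls were induced DMSO wells for no effect and uninduced yeast grown without galactose for full effect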
PolyA inhibitor: polyadenylation inhibitors in yeast reporter cells, primary screen, luminescence, S. cerevisiae. AID 1875, 2009. actives 0.02% (n = 300,000). S. cerevisiae SKY197-pL101 polyadenylation reporter, beta-gal luminescence; efflux-impaired pdr1/pdr3 knockout yeast; score 100 = 6 SD above DMSO. activity score, % at 12 µM;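 active = lowest replicate activity score at least 50, where 100 means six control SD above control mean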;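 also: yeast exposed to compound for 9 h at 30 °C; higher score means more reporter readthrough which indicates perturbed polyadenylation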
ZTA DNA inh: blocks Epstein-Barr virus ZTA, an EBNA-1 counter-screen; ZTA-DNA binding, fluorescence polarization; inhibition, % at 11 µM; actives 0.15% (n = 320,000); AID 2234; in the data active = inhibition above about 33%
Target sequence (P03206 whole entry, looked up): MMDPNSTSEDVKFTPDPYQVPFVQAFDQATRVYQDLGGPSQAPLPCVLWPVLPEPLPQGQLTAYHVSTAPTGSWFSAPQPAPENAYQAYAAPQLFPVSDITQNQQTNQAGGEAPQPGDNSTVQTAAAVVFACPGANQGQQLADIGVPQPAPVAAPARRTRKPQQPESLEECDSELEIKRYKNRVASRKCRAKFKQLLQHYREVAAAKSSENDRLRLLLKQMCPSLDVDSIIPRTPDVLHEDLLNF
EBNA-1 inhibitor: EBNA-1 DNA-binding inhibitors, primary screen, biochemical, fluorescence polarization. inhibition, % at 14.8 µM. actives 0.34% (n = 300,000); in the data active = inhibition above about 28%
NALP1 inh: NALP1 inflammasome inhibitors in reconstituted yeast, colorimetric, S. cerevisiae, triplicate retest; actives 0.61% (n = 280,000); S. cerevisiae NALP1/ASC/caspase-1 growth, X-gal OD620, 72 h; inhibition, % at 10 µM; in the data active = inhibition mostly above about 24%, no sharp cut-off; inactive = mostly below about 32%
dFosB activator: activators of delta FosB homodimer, primary screen, biochemical, fluorescence polarization, TAMRA-CDK5 oligo, single point; purified delta FosB; percent of positive-control signal above neutral wells; activation, % at 25 µM; actives 0.99% (n = 340,000);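 active = mean activation above about 17%, with every replicate also reaching it, limit read from the data, passing the limit was not always enough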
NALP3 confirm: NALP3 inhibitors retested in yeast, confirmation, luminescence, single concentration; shares compounds with NLRP3 yeast inh; yeast expressing human NALP3; inhibition, % at 10 µM; actives 81% (n = 1,300); in the data active = inhibition above about 48%
Casp1-ASC yeast: CASP1-PYCARD signaling inhibition in yeast, confirmatory test, counterassay for NLRP3 inhibitor program, one-dose; yeast expressing Caspase-1-ASC, luminescence counter screen; shares compounds with NLRP3 yeast inh; actives 66% (n = 1,000); inhibition, % at 10 µM; AID 488784, 2010
NALP3 yeast rt: NALP3 inhibitors in yeast, repeat test, confirmation, luminescence, single concentration, retest; shares compounds with NLRP3 yeast inh; yeast expressing human NALP3, luminescence read-out; inhibition, % at 10 µM; actives 53% (n = 1,000); AID 488794, 2010
Numbers without * were called inactive; · = not tested or not shown. This is a sample that favours compounds with a hit; in the whole collection about 2.2% have one here. Rule as the data show it, unless noted: active = inhibition above about 50%; inactive = the rest.

SMILES | NLRP3 yeast inh | PolyA inhibitor | ZTA DNA inh | EBNA-1 inhibitor | NALP1 inh | dFosB activator | NALP3 confirm | Casp1-ASC yeast | NALP3 yeast rt
O=C(N/N=C/C(Br)=C/c1ccccc1)c1cccs1 | 50* | 16 | 12 | 6 | 4 | -6 | 63* | · | ·
CN(C)c1ccc(/C=C/c2ccc3ccccc3[n+]2C)cc1 | 52* | -14 | 5 | 3 | 60* | 96* | 33 | · | ·
Cc1c(C)[n+](=O)c(-c2ccc(F)cc2)c(C)n1[O-] | -1 | 1 | 12 | 9 | -30 | 0 | · | · | ·
O=C(OCC(O)C(O)C(O)COC(=O)c1ccccc1)c1ccccc1 (configuration not stated) | · | · | · | · | · | 2 | · | · | ·
C[C@H]1C=C(C(=O)NCc2ccccc2)O[C@@H](OCc2ccc(CO)cc2)C1 | 23 | 19 | 13 | 3 | 0 | -2 | · | · | ·
N#C/C(=N\Nc1ccc(Cl)cc1)C(N)=S | 75* | -10 | -9 | 1 | · | -5 | 90* | · | ·
N/C(=N\N=C/c1ccc(F)cc1)N/N=C\c1ccc(F)cc1 | 64* | -21 | -17 | -2 | -10 | 26* | 76* | 70* | 65*
Cc1ccc(N(CC(O)CN2CCCCC2)S(=O)(=O)c2ccc(C)cc2)cc1 (configuration not stated) | 14 | 9 | 1 | 0 | 4 | -9 | · | · | ·
O=C(/C=C/c1ccccc1)c1ccc2c(c1)OCO2 | 53* | 3 | 1 | 4 | -18 | -1 | 40 | 42 | 34
CCc1ccc(C(=O)NNc2ccc(C)c(Cl)c2)cc1 | 53* | -29 | -13 | -11 | 9 | -6 | 53* | 46 | 29
CCC(C)(C)NC(=O)C(c1ccc(OC)cc1)N(C(=O)CCC(=O)Nc1cc(C)on1)c1cc(OC)ccc1OC (configuration not stated) | 9 | 7 | 15 | -1 | 4 | -13 | · | · | ·
O=S(=O)(c1c(Cl)sc(Cl)c1Br)N1CCCC1 | 64* | -7 | -6 | -1 | 9 | -4 | 64* | 62* | 67*
OC(c1ccc(Cl)cc1)c1nccc2ccccc12 (configuration not stated) | 58* | 17 | -15 | -15 | 12 | -1 | 67* | 65* | 47
Cc1ccc(C)c(NC(=O)NCCN2CCCCC2)c1 | 4 | 3 | · | · | 10 | 2 | · | · | ·
CC1CCc2c(nc3sc4c(c3c2N)CCCC4)C1 (configuration not stated) | 54* | 8 | 1 | -1 | 42* | 7 | 77* | 67* | 58*
O=S1(=O)C=C(Sc2nc3ccccc3s2)c2ccccc21 | 62* | -20 | 3 | 12 | 12 | · | 64* | 86* | 59*
O=C1/C(=C/c2cccs2)SC(=S)N1c1cccc(O)c1 | 81* | 0 | -2 | 7 | -3 | 0 | 88* | 94* | 88*
CCC(C)C(Nc1ncnc2scc(-c3ccccc3)c12)C(=O)O (configuration not stated) | 10 | -8 | 9 | 1 | -46 | 0 | · | · | ·
O=[N+]([O-])c1ccc(N2CCCC2)cc1N1CCCC1 | 58* | -5 | 12 | 6 | -9 | 1 | 52* | 63* | 53*
Cc1noc(/C=C/c2cccnc2)c1[N+](=O)[O-] | 80* | -52 | 13 | -8 | 28 | -4 | 87* | 85* | 54*
COc1ccc(CCNC(=S)Nc2ccc(S(=O)(=O)Nc3ncccn3)cc2)cc1OC | 15 | -3 | -15 | 2 | 8 | 1 | · | · | ·
Cc1ccn(-c2ccc(NC(=O)c3cccs3)cc2)n1 | 59* | -10 | 5 | 3 | -11 | -2 | 82* | 64* | 35
Cc1ccc(-c2csc(NC(=O)c3ccc(F)cc3)c2C(=O)O)cc1 | 83* | -4 | -9 | -2 | 46 | -5 | 91* | 92* | 38
COc1ccc(C2c3sc(=O)[nH]c3SC3C4CCC(C4)C23)cc1 (configuration not stated) | 51* | -6 | -4 | 3 | 38 | -5 | 52* | · | ·
Cc1ccc(C(=O)NC(=C(Cl)Cl)S(=O)(=O)c2ccc(Cl)cc2)cc1 | 57* | -18 | -2 | 3 | 13 | -10 | 41 | 33 | 40

Screens from PubChem BioAssay.
